The panel holds about 83,000 compounds, 20% with a hit somewhere; the sample as a whole holds those more often.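 Single-concentration screen, 48 h exposure, 96-well plates. Endpoint: percent growth. Below 10 = active.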 Values without a mark were called inactive.
System: SNB-19 CNS
Assay: NCI-60 one-dose screen, 48 h (100 = growth as untreated, 0 = no growth, -100 = all killed)
Details: 10 µM unless noted
Method: Growth inhibition of the SNB-19 human tumor cell line is measured as a screen for anti-cancer activity. Cells are grown in 96 well plates and exposed to the test compound for 48 hours. Compounds are tested at a single concentration, which is 10^-5 M for most compounds. The reported endpoint is percent growth (GI% or GIPRCNT), where numbers from 0 - 100% represent growth inhibition, and numbers from -100% - 0 represent cell death. For example, a value of 40 represents 60% growth inhibition. A value of 0 means no net growth occurred over the course of the experiment. A value of -40 indicates 40% of cells at the beginning of the experiment died by the end of the experiment. A value of -100 means all cells are dead at the end of the experiment.
NCI-60 Human Tumor Cell Lines Screen was performed using the standard one-dose NCI protocol, which is described in more detail at https://dtp.cancer.gov/discovery_development/nci-60/default.htm.
Compounds with GIPRCNT values below 10 were considered active. Activity score was based on GIPRCNT using the following formula: […]
Score is 0 for GIPRCNT values of 100 or above, 50 for GIPRCNT values of 0, and 100 for GIPRCNT values of -100.

Structure (SMILES) | growth
C#CCNC(=O)CC[C@@H](C)[C@H]1CC[C@H]2[C@@H]3CC[C@@H]4CC(=O)CC[C@]4(C)[C@H]3CC[C@]12C | 14.8% [100 µM]
Cc1ccc(S(=O)(=O)Oc2ccc(Br)cc2Br)cc1 | 75.7%
O=C(NCc1ccccc1)C(Cl)Cl | 96.7%
CCN(CC)c1cc(N)c(Cc2c(N)cc(N(CC)CC)cc2Cl)c(Cl)c1 | 35.1%
CC1(C)CC[C@]2(C(=O)OC(=O)[C@]34CCC(C)(C)C[C@@H]3C3=CC[C@@H]5[C@@]6(C)CCC(=O)C(C)(C)[C@@H]6CC[C@@]5(C)[C@]3(C)CC4)CC[C@]3(C)C(=CC[C@@H]4[C@@]5(C)CCC(=O)C(C)(C)[C@@H]5CC[C@]43C)[C@H]2C1 | 62.8% [100 µM]
CC1Cc2c(Cl)ncnc2N(C)c2ccc(O)cc21 (stereo not given) | 44.4%
COc1cc(NCc2cn(-c3ccc(C(=O)O)cc3)nc2-c2ccc(C(=O)O)cc2)cc(OC)c1OC | 97.4%
O=C1Nc2ccccc2/C1=C/C(=O)c1ccc(N2CCCC2)cc1 | 57.2%
CC(=O)n1cc(C=O)c2ccccc21 | 100%
O=C(Oc1ccc(Cl)cc1[N+](=O)[O-])Oc1ccc(Cl)cc1[N+](=O)[O-] | 115%
Nn1c(Nc2ccc(S(=O)(=O)Nc3ncccn3)cc2)nnc(/C=C/c2c(O)ccc3ccccc23)c1=O | 96.8%
COc1ccc(-c2ccc(NNC(=O)c3ccc(F)cc3)nn2)cc1OC | 68.3%
Cc1cnc(N)nc1OCC(C)(C)CNC(=O)c1cccc(-c2ccc(S(=O)(=O)Nc3ccc4c(c3)N(C(=O)C3CC3)CCC4)cc2)c1 | 67.9%
COc1ccc2c(c1)C(C)Cc1c(Cl)nc(C)nc1N2C (stereo not given) | 24.7%
C#CCC(C(=O)OCC)C(=O)OCC | 102%
CCOC(=O)C(C(C)=O)c1nc2sc3cc(Cl)c(Cl)cc3n2c(=O)c1C#N (stereo not given) | 93%
COc1ccc(NCc2cn(-c3ccc(C(=O)O)cc3)nc2-c2ccc(C(=O)O)cc2)cc1C(F)(F)F | 96.4%
COc1ccc(-c2cc(-c3ccccc3)nc(SCCCCCC(=O)NO)n2)cc1 | 70.5%
Nc1cccc2c1C(=O)c1cccc(NC(=O)c3ccccc3)c1C2=O | 45.3%
Cc1ccc(-c2cn(C/C=C3\C=CN(S(=O)(=O)c4ccccc4)CC3)nn2)cc1 | 93%

Structure (SMILES) | growth
Cn1ncc2c(Nc3ccc(O)cc3)nc(Cl)nc21 | 106%
CCN(CC)CCS(=O)(=O)CCNc1ccnc2cc(Cl)ccc12 | 70%
O=C(O)c1ccccc1C(F)(F)F | 99.1%
CC1Cc2ccc(OCCN(C)C)cc2C1=O (stereo not given) | 106%
CC1=C/C(=C(\c2cc(C)c(O)c(C(=O)O)c2)c2c(Cl)cccc2Cl)C=C(C(=O)O)C1=O | 91.3%
COc1ccc2c(c1)C(C)Cc1c(Cl)ncnc1N2C (stereo not given) | 27.7%
CC(C)[N+](C)(C)CC(O)COc1cccc2ccccc12 (stereo not given) | 103%
N#CCCc1c[nH]c2ccccc12 | 105%
COc1ncc(-c2ccc3nccc(C#CCCCCC(=O)O)c3c2)cc1NS(=O)(=O)c1ccc(F)cc1F | 31.1%
c1ccc2c(c1)CN(CCCN1CCOCC1)C2 | 96.1%
CCOC(=O)CC(c1ccccc1)C(C#N)c1ccccc1 (stereo not given) | 111%
CCN(CC)c1ccc2cc(C(Nc3ccc(C)cc3)c3nnnn3C(C)(C)C)c(=O)oc2c1 (stereo not given) | 87.8%
N#Cc1c(Cl)nc(SCC2CO2)nc1-c1ccccc1 (stereo not given) | 106%
COc1cc2c(c(OC)c1OC)-c1ccc(NNC(N)=S)c(=O)cc1[C@@H](NC(C)=O)CC2 | 42.3%
O=C1CC(C(F)(F)F)Cc2nc3ccc(Br)cc3cc21 (stereo not given) | 92%
CCn1cc(-c2ccnc(NCCNS(=O)(=O)c3ccc(Br)cc3)c2)c(-c2cccc(OC)c2)n1 | 83.2%
COc1ccc2nc3cc(Cl)ccc3c(Nc3ccc(O)cc3)c2c1 | 81.9%
CC1(C)C(=NO)C(C)(C)C1=NO | 107%
CCOC(=O)C(c1ccccc1)N1C(=O)c2ccccc2C1=O (stereo not given) | 100%
COc1cc2c(c(OC)c1OC)-c1cc(I)c(O)cc1[C@@H](NC(C)=O)CC2 | 14.1%
